This is part of a sample that, as a whole, favours compounds with a hit. Of some 83,000 tested, about 20% had one in any assay.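 For each line, cells grew in 96-well plates with the test compound present at a single concentration for 48 hours.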 A number with no mark means an inactive call. Active and inactive are the calls of the source. The calls were made as follows: active = growth percent below 10; inactive = the rest.
Columns and labels:
Test in all cases: NCI-60 one-dose screen, 48 h (100 = growth as untreated, 0 = no growth, -100 = all killed)
Details in all cases: 10 µM unless noted
DU-145 prostate = test system: DU-145 prostate
K-562 leukemia = test system: K-562 leukemia
MALME-3M melanoma = test system: MALME-3M melanoma
MDA-MB-231 breast = test system: MDA-MB-231 breast
RXF 393 renal = test system: RXF 393 renal
SF-268 CNS = test system: SF-268 CNS
SF-295 CNS = test system: SF-295 CNS
SF-539 CNS = test system: SF-539 CNS
M14 melanoma = test system: M14 melanoma
UACC-257 melanoma = test system: UACC-257 melanoma

Structure (SMILES) | growth (DU-145 prostate) | growth (K-562 leukemia) | growth (MALME-3M melanoma) | growth (MDA-MB-231 breast) | growth (RXF 393 renal) | growth (SF-268 CNS) | growth (SF-295 CNS) | growth (SF-539 CNS) | growth (M14 melanoma) | growth (UACC-257 melanoma)
COc1cc(C(=O)c2cc3c(cc2C)OCO3)cc(OC)c1OC | 21.5% | 13.7% | 50.4% | 23.3% | 42.9% | 43.1% | -50.4% (active) | 6.27% (active) | 22.5% | –
CCOC(=O)Nc1cc(-c2ccc(C)c(NS(C)(=O)=O)c2)nn2c(C)nnc12 | 43.9% | 16.7% | -25% (active) | 26.5% | -8% (active) | 41.6% | -21.2% (active) | 17.2% | 19% | –
CC(=O)/C(=C/c1ccc(Cl)cc1)C(=O)c1ccccc1 | 99.6% | 61.8% | 103% | 96.1% | 100% | 82.8% | 60.2% | 101% | 86% | –
O=C(Nc1nc(-c2ccc(Cl)cc2)cs1)c1cc(-c2ccc(Br)cc2)nc2ccc(Cl)cc12 | 55.6% | 25.2% | 44.6% | 37.8% | 98.6% | 31.6% | 91% | 2.4% (active) | -16.8% (active) | –
CN1CCN(CCCOc2ccc3ncnc(Nc4ccc(OCc5cccc(F)c5)c(Cl)c4)c3c2)CC1 | 18.8% | -26.9% (active) | -78.6% (active) | -78.7% (active) | -80.4% (active) | -43% (active) | -57.4% (active) | -88.9% (active) | -83.4% (active) | –
Cc1[nH]c(=O)[nH]c(=O)c1CCSSCCc1c(C)[nH]c(=O)[nH]c1=O | 113% | 95.8% | 115% | 119% | 111% | 113% | 98.4% | 110% | 95.1% | –
COc1cc(-c2nc3nc4sc(C)c(C)c4c(=O)n3[nH]2)cc(OC)c1OC | 99.7% | 47% | 59.6% | 91.2% | 78.9% | 95.9% | 60.5% | 83.4% | 78.2% | –
O=C1/C(=C/c2cccc(Cl)c2)CCc2ccccc21 | 106% | 46.4% | 100% | 98.9% | 110% | 99.4% | 85.5% | 103% | 103% | –
CCCCNCCCN(CCCC)CCCNCCCC | 114% | 102% | 104% | 90.1% | 96.6% | 110% | 94.4% | 103% | 94.2% | –
O=C(c1ccc(Cl)cc1)c1ccc(Cl)cc1 | 108% | 98.2% | 129% | 124% | 103% | 104% | 102% | 107% | 114% | –
CCCCCc1c(C)[nH]c(/C=C2\N=C(c3ccc[nH]3)C=C2Oc2ccccc2)c1C | -68.1% [100 µM] (active) | -43.8% [100 µM] (active) | -44.7% [100 µM] (active) | -94.1% [100 µM] (active) | -57.2% [100 µM] (active) | -60.8% [100 µM] (active) | -57.7% [100 µM] (active) | – | -96.7% [100 µM] (active) | -66.9% [100 µM] (active)
O=Cc1ccccc1C(=O)O | 103% | 90.5% | 103% | 109% | 125% | 96.3% | 96.9% | 94.8% | 101% | –
O=[N+]([O-])c1ccc2[nH]cc(-c3c4ccccc4cc4[nH]c5ccc([N+](=O)[O-])cc5c34)c2c1 | 36.6% | 9.96% (active) | 26.5% | 45.6% | -2.62% (active) | 33.9% | 22.5% | 44% | -3.7% (active) | –
CCCCOP(=O)(OCCCC)C(C(=O)OCC)C(CC(=O)OCC)C(=O)OCC (stereo not drawn) | 122% | 109% | 125% | 100% | 93.4% | 109% | 101% | 91.4% | 114% | –
COc1cc(/C(Cl)=C/C=C/C(=O)c2c(C)[n+]([O-])c3ccc(Cl)cc3[n+]2[O-])cc(OC)c1OC | 67.8% | 13.3% | 65.7% | 30.1% | 47.9% | -20.1% (active) | 36.4% | 24.3% | 43.4% | –
OCCN1CCN(CCCN2c3ccccc3Sc3ccc(C(F)(F)F)cc32)CC1 | 58.8% | -55.8% (active) | -66.6% (active) | 40.8% | 28.2% | 41% | -43% (active) | 33.4% | -80.9% (active) | –
COc1cc(OC)c2c(c1Cl)O[C@]1(C2=O)C(OCc2ccccc2)=CC(=O)C[C@H]1C | 14.7% | 2.98% (active) | -42.4% (active) | 12.9% | 0.23% (active) | 21.3% | -58% (active) | -16.4% (active) | 2.91% (active) | –
O=C(Nc1ccc(Cl)cc1)Nc1ccccc1CNc1nc(Nc2ccc(OCCN3CCCC3)cc2)ncc1Cl | -42.9% (active) | -4.05% (active) | -81% (active) | -51% (active) | -64.6% (active) | 41.7% | 89.2% | 77.6% | -76.3% (active) | –
Cn1ccnc1C(=O)/C=C/c1ccc(C(=O)Nc2nc3ccccc3[nH]2)cc1 | -13.7% (active) | 2.24% (active) | 72.7% | 19.3% | 2.67% (active) | 40.2% | 64.9% | 9.47% (active) | 71.1% | –
c1cc[n+](Cc2ccnc3ccccc23)cc1 | 117% | 71.3% | 114% | 98.9% | 90.3% | 106% | 95.9% | 89.3% | 101% | –
O=C1/C(=C/c2ccc(F)cc2)Cc2ccccc21 | 104% | 110% | 107% | 107% | 99.6% | 110% | 90.8% | 107% | 103% | –
Oc1c(N=Nc2nn[nH]n2)ccc2ccccc12 | 96.6% | 97.2% | 9.84% (active) | 60.4% | 87.4% | 93.8% | 65.4% | 95.3% | 62.1% | –
CC(=O)c1nn(-c2ccccc2)c(=Nc2ccccc2)cc1C | 107% | 97.3% | 120% | 90.2% | 102% | 114% | 86.9% | 107% | 120% | –
N=C1c2nc3n(c2C(=O)c2nc4n(c21)CCCCC4)CCCCC3 | 113% | 102% | 103% | 117% | 102% | 108% | 93.8% | 105% | 108% | –
O=c1ncc(-c2ccc(C(F)(F)F)cc2)c(NC2CCCCCC2)[nH]1 | 78.5% | 30% | -26.4% (active) | 79% | 76.4% | 62.3% | 3% (active) | 91.7% | 34.8% | –
Cc1ccc(C(NC(=O)c2ccccc2)c2ccc3cccnc3c2O)cc1 (stereo not drawn) | 20.7% | 10.1% | 19.9% | 16.5% | 41.8% | 8.85% (active) | 10.3% | 7.53% (active) | -22.9% (active) | –
COc1cccc(/C=C2\Cc3ccccc3C2=O)c1 | 104% | 93.8% | 97% | 104% | 103% | 109% | 94.6% | 101% | 109% | –

— PubChem BioAssay (NCI)
